High-throughput results deposited in PubChem BioAssay by National Center for Advancing Translational Sciences (NCATS).
DT40 TDP1 no CPT – qHTS for Inhibitors of human tyrosyl-DNA phosphodiesterase 1 (TDP1): qHTS in cells in absence of CPT. Potency, µM (highest dose often 46.2 µM), inactives show top-dose activity change, negative = growth inhibition, usual class: inhibitors. 15% of 420,000 active. DT40 Tdp1-/- hTDP1 cells, no CPT, ATP luminescence, 48 h. AID 686978, 2013; note: potency is the fitted concentration of half-maximal effect; nearly all actives have a fitted effect of over 55% in size
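Growth kinetics read by CellTiter-Glo luminescence after ≥48 hr at 37 °C. Cells: DT40 Tdp1-/- stably carrying human TDP1, 400 per well, compound exposure in the absence of CPT (DMSO vehicle).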
DT40 TDP1 CPT – DT40-hTDP1 cell growth loss with CPT. chicken DT40 Tdp1-/-;hTDP1 cells + 20 nM CPT, ATP luminescence, 48 h. Potency, µM (top dose mostly 46.2 µM), for the others: top-dose activity change, negative = growth inhibition, hits mostly inhibitors. 12% of 420,000 active. AID 686979; note: potency is the fitted concentration of half-maximal effect; nearly all actives have a fitted effect of over 55% in size
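Cell growth measured by CellTiter-Glo luminescence after a minimum 48 h, 37 C compound exposure with 20 nM CPT in Tdp1-knockout DT40 cells stably expressing hTDP1, seeded 400/well; qHTS titration format.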
LDHA block – blocks human lactate dehydrogenase A. P00338. purified LDHA, NADH/diaphorase-resazurin fluorescence; stronger effect = lower value. activity change, % (values are at about 110 or 230 µM). 0.15% of 480,000 active. AID 1347041; in the data active = activity change below about -30%; inconclusive = mostly about -25% to -30%;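 note: plate controls were DMSO wells for no effect and wells without enzyme for full effect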
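Enzyme activity of human lactate dehydrogenase 5 (2 nM; 0.06 mM NADH, 0.2 mM pyruvate, 5 min, RT) is measured via a resazurin/diaphorase fluorescence readout of residual NADH.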
IL1B secr inh – inflammasome signaling inhibition, IL-1 beta readout; THP-1 LPS/ATP IL-1B secretion, AlphaLISA, 16 h; stronger effect = lower value; activity change, % at 57.5 µM; 4.7% of 360,000 active; AID 743279; in the data active = activity change below about -50%; inconclusive = mostly about -30% to -49%
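THP-1 cells pretreated 1 hr with compounds (up to 57.5 uM final), then stimulated with LPS (250 ng/mL final) plus ATP (1.25 mM final); secreted IL-1B measured by AlphaLISA after 16 hr, decreased signal indicating inhibition.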
Active calls of the source: *; ? = inconclusive; nt = no result given. Shown are actives, neighbours in structure and some others; about 18% of the full set was active somewhere. Unless noted, calls come from the whole dose curve; as a rule, active = well fitted inhibition curve with a large enough effect; inconclusive = small, poorly fitted or top-dose-only effect; inactive = flat fitted curve, though single readings scatter. Unless noted, % is set by controls: 0 for no effect and ±100 for the full control effect.

SMILES	DT40 TDP1 no CPT	DT40 TDP1 CPT	LDHA block	IL1B secr inh
O=C1CCc2cc(C(=O)NCc3ccc4c(c3)OCO4)ccc2N1	nt	nt	-2	nt
COc1ccc(CN(Cc2ccccc2)C(=O)c2cccc(C#N)c2)cc1COc1ccc(NC(C)=O)cc1	14µM*	8.9µM*	4	nt
Nc1nc(SCc2ccccc2)c2ncn(Cc3ccccc3)c2n1	?	?	-1	-64*
CCOc1ccccc1OCc1nn2c(C(C)C)nnc2s1	nt	nt	0	nt
CCC(C)NC(=O)Cn1c(=O)n(-c2ccc(C)cc2)c(=O)c2ccccc21 (stereo unspecified)	1%	-4%	-5	nt
CCc1ccc(CNC(=O)c2ccc(Cn3c(=O)c4cccn4c4cccnc43)cc2)cc1	0.46µM*	?	-5	nt
COC(=O)[C@]12CCCCC=C1N(Cc1ccccc1)C(=O)[C@H](CC(=O)NCc1ccc(OC)c(OC)c1)C2	23µM*	23µM*	-2	-20
Cc1ccc(CN(C(=O)CCCc2cccs2)C2CC2)cc1	nt	nt	3	nt
CN(CC(=O)N(C)c1c(N)n(Cc2ccccc2)c(=O)[nH]c1=O)Cc1ccccc1F	nt	nt	3	nt
CCCCn1cnc2c(SCc3ccccc3Cl)nc(N)nc21	?	-4%	5	-87*
COc1nc2cc(C)c(C)cc2nc1C(=O)Nc1ccc(C)cc1	nt	nt	-8	nt
C#CCNC(=O)C[C@@H]1C[C@@]2(C(=O)OC)CCCCC=C2N(CCCCCCCC)C1=O	23µM*	16µM*	2	-13
CCCCCCCCN1C(=O)[C@H](CC(=O)NCc2ccc(OC)c(OC)c2)C[C@@]2(C(=O)OCC)CCC=C12	21µM*	?	3	-77*
CCCCCCCCN1C(=O)[C@H](CC(=O)NCc2ccc(OC)c(OC)c2)C[C@@]2(C(=O)OC)CCCCC=C12	21µM*	?	7	-58*
CCCCCCCCN1C(=O)[C@H](CC(=O)NCc2ccccc2)C[C@@]2(C(=O)OC)CCCCC=C12	15µM*	16µM*	4	-82*
CCCn1cnc2c(SCc3ccccc3)nc(N)nc21	?	3%	-14	-21
COc1ccc(CNC(=O)c2ccc(Cn3c(=O)c4cccn4c4cccnc43)cc2)cc1OC	-16%	4%	-7	nt
COC(=O)c1cc(OC(=O)c2cccc3ccccc23)cc(C(=O)OC)c1	nt	nt	0	nt
CCCNc1c(NC(=O)c2ccccc2)c(=O)oc2ccccc12	nt	nt	1	nt
CCOC(=O)[C@]12CCCC=C1N(Cc1ccccc1)C(=O)[C@H](CC(=O)NCc1ccc(OC)c(OC)c1)C2	?	?	4	?
Cc1ccccc1CCNC(=O)c1ccc(Cn2c(=O)c3cccn3c3cccnc32)cc1	18µM*	?	-1	nt
CCCCn1cnc2c(SCc3ccccc3)nc(N)nc21	?	?	-6	-50*
CCCCOc1ccc2c(C)c(C)c(=O)oc2c1	nt	nt	7	nt
CCCCn1cnc2c(SCc3ccc(Br)cc3)nc(N)nc21	?	?	-3	-84*
COc1ccc(CNCc2ccccc2)cc1COc1ccc(NC(C)=O)cc1	10µM*	8.9µM*	-1	nt
SMILES	DT40 TDP1 no CPT	DT40 TDP1 CPT	LDHA block	IL1B secr inh
CCC(C)NC(=O)Cn1c(=O)n(Cc2ccc(C(=O)NCc3ccc(C)cc3)cc2)c(=O)c2ccccc21 (stereo unspecified)	23µM*	10µM*	-15	nt
CC(C)Cn1cnc2c(SCCc3ccccc3)nc(N)nc21	?	?	-4	-9
Cc1ccc(CCNC(=O)c2ccc(Cn3c(=O)c4cccn4c4cccnc43)cc2)cc1	?	?	-2	nt
COc1ccc(NC(=O)Cc2c(C)c3ccc(O)cc3oc2=O)cc1OC	nt	nt	0	nt
CCCn1cnc2c(SCc3ccc(Cl)cc3)nc(N)nc21	?	?	-2	-63*
CC(C)CCNC(=O)c1ccc(Cn2c(=O)c3cccn3c3cccnc32)cc1	0.52µM*	?	-14	nt
